Vif inh: inhibitors of HIV Vif. HEK293T cells, Vif self-association by quenched fluorescence, imaging, 24 h. inhibition, % at 7.49 µM. hit rate 0.35% among 340,000; in the data active = inhibition above about 50%, passing the limit was not always enough
esBAF inh: blocks esBAF chromatin remodeling in mouse ES cells; Bmi1-luciferase knock-in reporter, 24 h; 100% = twice the neutral-well signal; hit rate 2% among 350,000; reporter increase, % at 12.5 µM; AID 602393; in the data active = activation above about 40%;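 note: a rise in the Bmi1 reporter signal indicates esBAF inhibition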
HSF1 inhib: HSF1 inhibition. NIH3T3-HGL HSE-luciferase, MG132-induced, luminescence 8 h; active compounds read low. activity change, negative = inhibition, % at 7.5 µM (by protocol). hit rate 0.77% among 300,000;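 active = more than half of replicate wells show activity change below -50%, luminescence cut by over half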;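 note: luciferase reports HSF-1 transcriptional activity via heat shock element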
HSF-1 act: increases HSF-1 driven luciferase reporter signal; activation, % at 9 µM; NIH3T3-HGL HSF-1 luciferase reporter, MG132, 8 h; 100% = twice DMSO control signal; AID 504408; hit rate 1.7% among 300,000;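 active = mean replicate activation of at least 50% with a set share of replicates each reaching 50%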
Large screens that a line does not name were inactive. Sampled rows, rich in hits. Any-hit rate of the full collection: about 3.4%.

O=[N+]([O-])c1ccc2nc(-c3ccncc3)[nH]c2c1	none (no result: esBAF inh)
COc1ccc(C2C(CC(=O)O)=C(Nc3ccccc3)C(=O)N2c2ccccc2)cc1 (configuration not stated)	esBAF inh 54, HSF-1 act 64
COC(=O)c1ccc(NC(=O)C2CC3CCC2C3)cc1 (configuration not stated)	esBAF inh 47
CCCN1C(=O)c2ccc(C(=O)Nc3ccc4c(c3)OCO4)cc2C1=O	esBAF inh 63
COc1cccc(NC(=O)Nc2nc(-c3ccc(OC)c(OC)c3)cs2)c1	esBAF inh 42.7
Cc1ccc(S(=O)(=O)N[C@@H]2CC[C@H](CCNC(=O)C3CCCCC3)O[C@H]2CO)cc1	none (no result: Vif inh, HSF1 inhib, HSF-1 act)
CC(C)Oc1cc(O)c2c(=O)c(-c3ccc(O)cc3)coc2c1	none
CC(C)c1cn(CC[C@@H]2CC[C@H](NC(=O)C3CCCCC3)[C@@H](CO)O2)nn1	none (no result: Vif inh, HSF1 inhib, HSF-1 act)
Cc1ccc(NC(=S)Nc2cccc3cnccc23)c(C)c1	HSF-1 act 73
C[C@H](CO)N1C[C@H](C)[C@H](CN(C)Cc2ccc(C(F)(F)F)cc2)Oc2c(NS(=O)(=O)c3cccs3)cccc2C1=O	none (no result: Vif inh, HSF1 inhib, HSF-1 act)
O=C(C[C@@H]1CC[C@@H]2[C@H](COC[C@@H](O)CN2Cc2cc(F)ccc2F)O1)NCc1ccc(Cl)cc1	none (no result: Vif inh, HSF1 inhib, HSF-1 act)
COc1cc(/C=C2\NC(=S)NC2=O)ccc1OCc1cccc(C(=O)O)c1	none (no result: Vif inh)
C[C@@H]1CN([C@@H](C)CO)C(=O)c2cccc(NC(=O)C3CCOCC3)c2O[C@H]1CN(C)CC1CCCCC1	none (no result: Vif inh, HSF1 inhib, HSF-1 act)
COc1cc(N)ccc1-c1cc2ccccc2oc1=O	none
CN(C)CC(O)c1ccc(C=Cc2ccc(Cl)cc2)cc1 (configuration not stated)	esBAF inh 49 (no result: HSF1 inhib, HSF-1 act)
O=C(NCc1cccs1)C1CCC(CNS(=O)(=O)c2cccs2)CC1 (configuration not stated)	none
COc1cc(NS(=O)(=O)c2cc(C)ccc2OC)c(OC)cc1Cl	HSF-1 act 67.4
CCn1c(CNc2ccc(Cl)cc2)nnc1SCC(=O)NCc1ccccc1	HSF-1 act 60.2
O=[N+]([O-])c1cc(Cl)ccc1NCCNS(=O)(=O)c1ccccc1	HSF-1 act 55 (no result: esBAF inh)
O=C(Cc1ccncc1)NCC[C@H]1CC[C@@H](NC(=O)C2CCC2)[C@H](CO)O1	none (no result: Vif inh, HSF1 inhib, HSF-1 act)
COc1ccc(-c2cn3c(C)c(C(=O)NCCN4CCOCC4)sc3n2)cc1	esBAF inh 56
COC(=O)c1ccc(NC(=O)Nc2cccc(F)c2)cc1	esBAF inh 70
C[C@@H]1CN([C@@H](C)CO)C(=O)c2cc(NC(=O)Nc3ccc4c(c3)OCO4)ccc2O[C@@H](C)CCCCO[C@H]1CN(C)C(=O)Nc1ccccc1	esBAF inh 66 (no result: Vif inh, HSF1 inhib, HSF-1 act)
C[C@@H]1CN([C@@H](C)CO)C(=O)c2cccc(NS(=O)(=O)c3ccc(Cl)cc3)c2O[C@H]1CN(C)Cc1ccc(Oc2ccccc2)cc1	none (no result: Vif inh, HSF1 inhib, HSF-1 act)
Cc1occc1-c1nnc(SCC(=O)Nc2ccccc2)n1Cc1ccccc1	esBAF inh 46
COC(=O)c1ccc(NCc2c(O)ccc(O)c2Br)cc1Cl	Vif inh 70 (no result: HSF1 inhib, HSF-1 act)
Cc1cccc(C)c1NC(=O)CNC(=O)Cc1c[nH]c2ccccc12	none
CNC[C@H]1Oc2cc(C#CCC(C)C)ccc2S(=O)(=O)N([C@@H](C)CO)C[C@@H]1C	none (no result: Vif inh, HSF1 inhib, HSF-1 act)
CNC(=O)C[C@@H]1CC[C@@H]2[C@@H](COc3ccc(NC(=O)Nc4ccccc4)cc3C(=O)N2C)O1	none (no result: Vif inh, HSF1 inhib, HSF-1 act)
COc1ccccc1S(=O)(=O)N[C@H]1CC[C@H](CC(=O)N2CCOCC2)O[C@H]1CO	none (no result: Vif inh, HSF1 inhib, HSF-1 act)
COc1ccc(N(C)C(=O)c2oc(=O)c3ccccc3c2-c2ccccc2)c(OC)c1	HSF1 inhib -79
CCOc1cccc(/C=C/c2ccc3cccc(O)c3n2)c1O	esBAF inh 87
CC(=O)NC[C@@H]1[C@H](c2ccc(-c3cccnc3)cc2)[C@H](CO)N1C(=O)C1CC1	none (no result: Vif inh, HSF1 inhib, HSF-1 act)
CCOC(=O)c1cnc2c(ccc3ccccc32)c1N	esBAF inh 45
Cc1ccc(C(=O)Oc2oc(-c3ccccc3)nc2C=Nc2ccc(N(C)C)cc2)cc1	HSF-1 act 144 (no result: esBAF inh)
COCCn1c(SCC(=O)N2CCC(C)CC2)nc2ccccc2c1=O	none
Cc1ccc(SCCN2CCC(C(C)(C)C)CCC2=O)cc1 (configuration not stated)	none
C/C=C/c1ccc([C@@H]2[C@H](CO)N(C(=O)CC)[C@H]2CNC(=O)CC2CC2)cc1	none (no result: Vif inh, HSF1 inhib, HSF-1 act)
COCC#Cc1cnc2c(c1)C(=O)N([C@@H](C)CO)C[C@H](C)[C@H](CN(C)S(=O)(=O)c1cn(C)cn1)O2	none (no result: Vif inh, HSF1 inhib, HSF-1 act)
COc1ccc(/C=C/c2nnc(NC(C)=O)s2)cc1	HSF-1 act 57
COCCOC(=O)c1c(NC(=O)CSc2cccc[n+]2[O-])sc(C(N)=O)c1C	HSF-1 act 72.0 (no result: esBAF inh)
CN(C)S(=O)(=O)c1cccc(C(=O)N=C2N=C3C=CC(Cl)=CN3Cc3ccccc32)c1	HSF-1 act 60 (no result: esBAF inh)
